This is an account of results in the supplement of paper PMC9135407.

The test system of this experiment is primary human hepatic stellate cells (donor 1). As to the kind of experiment: scaled lipid accumulation score (0 = DMSO-like, 1 = nortriptyline-like); higher = stronger HSC inactivation (lipid re-accumulation), active = hit call of the paper. Particulars: 48 h.
The mark [1] stands for this setting: library stock concentration: 1 mM.
The mark [2] stands for this setting: library stock concentration: 3.33 mM.
The mark [3] stands for this setting: library stock concentration: 10 mM.
[4] abbreviates: library stock concentration: 80 uM.
The mark [5] stands for this setting: library stock concentration: 400 uM.
Where [6] appears, read: library stock concentration: 2 mM.
Setting [7] is: library stock concentration: 8.9 mM.

Values joined by “and” are separate entries in the source; they are usually repeats but may differ in a detail not shown here. Identical values can stand only once. Counter-ions that a name gives are not always drawn. Hit rate of the full screen: of about 5,800 compounds, about 620 (11%) showed activity. This is one part of a sample in which actives are shown more often than they occur. A number with no mark means an inactive call.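 How the source made its calls: active = score above a cut-off or among the top three wells of a plate; in these data no inactive exceeds 0.85.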

As for `CCCCCCC=CCCCCCCCCCCOC(C)=O` [11-cis Vaccenyl Acetate], under setting [1], the “scaled lipid accumulation score” value was not above 0.
On to `Nc1nc(Nc2ccc(S(N)(=O)=O)cc2)nn1C(=S)Nc1c(F)cccc1F` [Cdk1/2 Inhibitor III], for which the “scaled lipid accumulation score” value under setting [2] is 0.782.
As to `CCCCC/C=C\C[C@@H](O)/C=C/C=C\C/C=C\CCCC(=O)O`, the “scaled lipid accumulation score” value (library stock concentration: 100 uM) is not above -0.021.
For `CCc1cc2c(cc1CC)CC(NC[C@H](O)c1ccc(O)c3[nH]c(=O)ccc13)C2` [Indacaterol Maleate], the “scaled lipid accumulation score” value under setting [2] was 0.494.
With `CCC(NC(C)C)C(O)c1ccc(O)c2[nH]c(=O)ccc12` (centres undefined) [Procaterol hydrochloride], the “scaled lipid accumulation score” value is not above 0 (library stock concentration: 6.1 mM) and not above -0.006 under setting [3].
As to `CCc1cc2c(cc1CC)CC(NC[C@H](O)c1ccc(O)c3[nH]c(=O)ccc13)C2.O=C(O)C=CC(=O)O` [Indacaterol Maleate], the “scaled lipid accumulation score” value under setting [3] is 1.15 (active).
For the molecule `CCC(NC(C)C)C(O)c1ccc(O)c2[nH]c(=O)ccc12` (centres undefined) [Procaterol hcl], the “scaled lipid accumulation score” value (library stock concentration: 6.9 mM) is not above -0.006.
Turning to `Cc1nc2ccc(-n3ncc(C(=O)c4cc5ccccc5[nH]4)c3N)cc2[nH]1` [listing 1 of 2 here], the “scaled lipid accumulation score” value under setting [4] is 0.004, the “scaled lipid accumulation score” value under setting [5] is not above -0.001 and the “scaled lipid accumulation score” value under setting [6] was not above 0.
As for `O=C(O)c1cc2ccccc2[nH]1` [Indole-2-carboxylic acid], under setting [3], the “scaled lipid accumulation score” value is not above 0.
Same read-out and setting: the same measure for `Cc1nc2ccc(-n3ncc(C(=O)c4cc5ccccc5[nH]4)c3N)cc2[nH]1` [listing 2 of 2 here]: 0.907 (active).
With `CC(C)c1cc(C(C)C)c(CC(=O)NS(=O)(=O)Oc2c(C(C)C)cccc2C(C)C)c(C(C)C)c1` [Avasimibe], the “scaled lipid accumulation score” value under setting [2] was not above 0 and the “scaled lipid accumulation score” value under setting [3] is not above 0.
As to `COc1cc(/C=C/c2ccc(Cl)cc2)cc(OC)c1`, the “scaled lipid accumulation score” value under setting [1] was not above 0.
For the molecule `COc1cccc(NC(=O)/C=C/c2ccc(Cl)cc2)c1` [listing 1 of 2 here], the “scaled lipid accumulation score” value under setting [3] is 0.153.
The same measure, in the same setting: the same measure for `COc1cccc(NC(=O)/C=C/c2ccc(Cl)cc2)c1` [listing 2 of 2 here]: 1.2 (active).
Take `CCCCC/C=C\CCCCCCCCCCCCC(=O)O` [14(Z)-Eicosenoic Acid]: the “scaled lipid accumulation score” value under setting [1] is not above 0.
Consider `CN1CCN(c2ccc3nc(-c4c(N)c5c(F)cccc5[nH]c4=O)[nH]c3c2)CC1` [listing 1 of 2 here], for which the “scaled lipid accumulation score” value under setting [5] is 0.945 (active), the “scaled lipid accumulation score” value under setting [6] was 1.11 (active) and the “scaled lipid accumulation score” value under setting [3] was 1.08 (active).
As to `CN1CCN(c2ccc3nc(-c4c(N)c5c(F)cccc5[nH]c4=O)[nH]c3c2)CC1` [Dovitinib (TKI-258) Dilactic Acid], the “scaled lipid accumulation score” value under setting [3] was 0.445.
In the case of `CN1CCN(c2ccc3nc(-c4c(N)c5c(F)cccc5[nH]c4=O)[nH]c3c2)CC1` [Dovitinib (TKI-258, CHIR-258)], the “scaled lipid accumulation score” value is, setting by setting: under setting [2], 1.25 (active); under setting [3], 1.13 (active).
`CN1CCN(c2ccc3nc(-c4c(N)c5c(F)cccc5[nH]c4=O)[nH]c3c2)CC1` [listing 2 of 2 here]: the “scaled lipid accumulation score” value under setting [4] is 0.779.
For `CN1CCN(C(=O)c2nc3ccc(Cl)cc3[nH]2)CC1`, the “scaled lipid accumulation score” value under setting [3] is 0.076.
In the case of `CCOc1ccc(-c2nc3ccc(-c4nc5ccc(N6CCN(C)CC6)cc5[nH]4)cc3[nH]2)cc1`, under setting [7], the “scaled lipid accumulation score” value is 0.339.
With `CC(O)C(=O)O.CC(O)C(=O)O.CN1CCN(c2ccc3nc(-c4c(N)c5c(F)cccc5[nH]c4=O)[nH]c3c2)CC1` [Dovitinib (TKI-258) Dilactic Acid], the “scaled lipid accumulation score” value under setting [2] was 1.27 (active).
As for `CC[C@@H]1Cn2c(c3nc(-c4ccccc4)nc-3n(C)c2=O)N1`, under setting [3], the “scaled lipid accumulation score” value was 0.008.
Regarding `c1cnc2cc3c(cc2n1)[C@@H]1CNC[C@H]3C1` [Varenicline tartrate], under setting [3], the “scaled lipid accumulation score” value was not above 0.
With `NC(=O)[C@@H]1CCCN1C(=O)[C@H](Cc1c[nH]cn1)NC(=O)[C@@H]1CCC(=O)N1`, the “scaled lipid accumulation score” value under setting [3] is not above 0.
Take `CC[C@@H](C(=O)[C@@H](C)[C@@H](O)[C@H](C)CCc1ccc(C)c(O)c1C(=O)O)[C@H]1O[C@](CC)([C@H]2CC[C@](O)(CC)[C@H](C)O2)C[C@@H]1C` [Lasalocid sodium salt]: the “scaled lipid accumulation score” value is 0.439.
Regarding `CC[C@@H](C(=O)[C@@H](C)[C@@H](O)[C@H](C)CCc1ccc(C)c(O)c1C(=O)O)[C@H]1O[C@](CC)([C@H]2CC[C@](O)(CC)[C@H](C)O2)C[C@@H]1C` [Lasalocid sodium], the “scaled lipid accumulation score” value under setting [3] was 0.665.
Take `COc1ccc(C2CC(c3c(O)cc(C)oc3=O)=NCCS2)c(OC)c1` (centres undefined): the “scaled lipid accumulation score” value under setting [3] was 0.164.
In the case of `CCCCC[C@](C)(O)/C=C/[C@H]1[C@H](O)CC(=O)[C@@H]1CCCCCCC(=O)O` [15(S)-15-methyl Prostaglandin E1], the “scaled lipid accumulation score” value under setting [1] is 0.012.
With `Cc1nnc(-c2ccc3occ(-c4ccc([S+](C)[O-])cc4)c3c2)o1` (centres undefined), the “scaled lipid accumulation score” value under setting [3] is 0.106.
`NC(=O)Cc1cccc(C(=O)c2ccccc2)c1N` [Nepafenac]: the “scaled lipid accumulation score” value under setting [2] was not above 0 and the “scaled lipid accumulation score” value under setting [3] is 0.098.
Regarding `O=C(O)C1CSCN1` (centres undefined), the “scaled lipid accumulation score” value under setting [3] was not above 0.
With `COc1c(OC)c2occc2c2oc(=O)ccc12` [Pimpinellin], under setting [3], the “scaled lipid accumulation score” value was not above 0.
On to `O=C(O)CCC/C=C/C[C@@H]1[C@@H](/C=C/[C@@H](O)COc2cccc(C(F)(F)F)c2)[C@H](O)C[C@@H]1O` [5-trans Fluprostenol], for which the “scaled lipid accumulation score” value under setting [1] was 0.008.
As to `CC(C)COCC(CN(Cc1ccccc1)c1ccccc1)N1CCCC1.Cl` (centres undefined), the “scaled lipid accumulation score” value (library stock concentration: 12.4 mM) was 0.96 (active).
Turning to `c1ccc(CN(CC2=NCCN2)c2ccccc2)cc1` [Antazoline phosphate], the “scaled lipid accumulation score” value under setting [3] is 0.143.
On to `c1ccc(CN(CC2=NCCN2)c2ccccc2)cc1` [Antazoline HCl], for which the “scaled lipid accumulation score” value by setting is: under setting [2], not above 0; under setting [3], 0.363.
With `c1ccc(CN(CC2=NCCN2)c2ccccc2)cc1` [Antazoline hydrochloride], the “scaled lipid accumulation score” value is 0.544. For the same molecule, the “scaled lipid accumulation score” value under setting [3] was 0.11.
With `CC(C)COCC(CN(Cc1ccccc1)c1ccccc1)N1CCCC1` (centres undefined) [Bepridil hydrochloride], the “scaled lipid accumulation score” value was 0.677. The “scaled lipid accumulation score” value (library stock concentration: 5 mM) was 0.569. Besides, the “scaled lipid accumulation score” value under setting [3] is 0.175 and 0.195.
Turning to `Nc1cc2c(ncn2CCOCP(=O)(O)O)c(=O)[nH]1` [PMEG hydrate], under setting [3], the “scaled lipid accumulation score” value is not above -0.055.
As to `CO[C@H]1C=CC=C(C)C(=O)NC2=CC(=O)C(NCCN(C)C)=C(C[C@@H](C)C[C@H](OC)[C@H](O)[C@@H](C)C=C(C)[C@@H]1OC(N)=O)C2=O.Cl` [17-DMAG (Alvespimycin) HCl], the “scaled lipid accumulation score” value under setting [3] was 1.24 (active).
For the molecule `CO[C@H]1/C=C\C=C(/C)C(=O)NC2=CC(=O)C(NCCN(C)C)=C(C[C@@H](C)C[C@H](OC)[C@H](O)[C@@H](C)/C=C(\C)[C@@H]1OC(N)=O)C2=O` [17-DMAG (Alvespimycin) HCl], the “scaled lipid accumulation score” value under setting [2] is 0.404.
As for `C=CCNC1=C2C[C@@H](C)C[C@H](OC)[C@H](O)[C@@H](C)C=C(C)[C@H](OC(N)=O)[C@@H](OC)C=CC=C(C)C(=O)NC(=CC1=O)C2=O` [17-AAG (Tanespimycin)], under setting [3], the “scaled lipid accumulation score” value was 0.873 (active).
As to `COC1=C2C[C@@H](C)C[C@H](OC)[C@H](O)[C@@H](C)/C=C(\C)[C@H](OC(N)=O)[C@@H](OC)/C=C\C=C(/C)C(=O)NC(=CC1=O)C2=O` [Geldanamycin], the “scaled lipid accumulation score” value by setting is: under setting [2], 0.54; under setting [7], 0.573; under setting [3], 0.493.
Consider `C=CCNC1=C2C[C@@H](C)C[C@H](OC)[C@H](O)[C@@H](C)/C=C(\C)[C@H](OC(N)=O)[C@@H](OC)/C=C\C=C(/C)C(=O)NC(=CC1=O)C2=O` [17-AAG (Tanespimycin)], for which the “scaled lipid accumulation score” value under setting [2] is 0.613.
